Several values for one entry are separate records, joined by “and”; a condition that tells them apart may be missing. Identical values can stand only once. Inconclusive results are not listed. More than one record can exist for a structure, and the calls need not agree. Activity calls are given as the source filed them. Unless noted, the call rests on the fitted dose curve; in most records, active means well fitted curve in the direction sought with a large enough effect; inconclusive means small, poorly fitted or top-dose-only effect, or another doubt; inactive means no such curve, though single readings can be large; an effect the other way counts as inactive or inconclusive.
Legend:
[1] = target: Lysosomal acid glucosylceramidase (Homo sapiens) (UniProt P04062); test: Glucocerebrosidase-p2 (AID 348; in the data active means potency below about 10 µM; further: potency means the concentration at half of the fitted maximal effect); conditions: purified GBA, blue fluorogenic substrate, 40 min
Outline: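 Compounds titrated from 0.6 nM upwards against 0.2 nM enzyme in pH 5.9 citric acid/KH2PO4, taurocholate, tween-20; blue fluorogenic substrate 80 uM, 40 min room temperature, stopped and read Ex 365/Em 440 for AC50.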

[2] = AP1 Signaling Pathway (AID 357; active means well fitted curve in either direction with a large enough effect, not every such curve was filed as active;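 further: ME-180 reporter cells stimulated with EGF at its EC50 level; on the % scale 0 is the no-effect control and ±100 the full control effect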); conditions: ME-180 AP-1-bla reporter, EGF-induced, beta-lactamase ratio, 5 h; at 7.69 µM (top of the series) unless noted
Outline: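 Modulation of EGF-driven AP-1 transcription was assessed with a beta-lactamase reporter in ME-180 cells. Compound and EC50 EGF were co-incubated 5 hours at 37 °C before 2.5-hour CCF4 loading at room temperature and dual-emission reading.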

[3] = target: Cytochrome P450 1A2 (Homo sapiens) (UniProt P05177); test: p450-cyp1a2 (AID 410; calls by dose curve; further: potency means the concentration at half of the fitted maximal effect;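 on activity change, negative = inhibition: -100% = full effect of reference inhibitor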)
Cytochrome P450 1A2 (Homo sapiens), sequence (P05177 whole entry, looked up): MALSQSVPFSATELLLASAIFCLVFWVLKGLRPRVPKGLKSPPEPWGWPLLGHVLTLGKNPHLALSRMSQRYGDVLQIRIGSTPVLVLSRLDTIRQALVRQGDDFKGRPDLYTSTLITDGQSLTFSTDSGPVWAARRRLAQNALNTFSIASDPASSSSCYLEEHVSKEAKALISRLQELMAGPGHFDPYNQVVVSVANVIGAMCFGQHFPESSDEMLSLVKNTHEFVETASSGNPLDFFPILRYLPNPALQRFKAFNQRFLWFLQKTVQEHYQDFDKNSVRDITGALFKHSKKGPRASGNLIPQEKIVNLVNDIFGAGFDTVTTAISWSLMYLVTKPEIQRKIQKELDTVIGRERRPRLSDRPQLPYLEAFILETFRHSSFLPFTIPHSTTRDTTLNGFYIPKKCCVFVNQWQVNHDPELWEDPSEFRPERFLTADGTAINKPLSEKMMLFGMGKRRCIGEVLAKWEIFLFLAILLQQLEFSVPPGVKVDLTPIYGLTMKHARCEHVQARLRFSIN
Outline: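 Inhibition was calculated relative to 57 uM furafylline (full inhibition). The reaction used human CYP1A2 at 20nM with Luciferin-ME at its Km, 100uM, driven by an NADPH-regenerating system for 60 min at room temperature.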

[4] = NFAT Signaling Pathway (AID 444; active means well fitted curve in either direction with a large enough effect, not every such curve was filed as active;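 further: carbachol stimulus at about its EC50 of 1 µM final; on the % scale 0 is the no-effect control and ±100 the full control effect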); conditions: Jurkat NFAT-bla M1, carbachol, beta-lactamase ratio, 5 h; at 7.69 µM (top of the series) unless noted
Outline: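 Read-out: CCF4 FRET ratio (460 nm/530 nm) after 1 h RT dye loading, used for %activity and AC50 from titration series. Cells: Jurkat NFAT-β-lactamase/M1 line, treated with compound plus 1 uM carbachol for 5 h, 37 °C.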

[5] = Stat Signaling Pathway (AID 446; active means well fitted curve in either direction with a large enough effect, not every such curve was filed as active;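 further: ME-180 cervical cancer cells given 40 pM IL-6 alongside compound; SIE-controlled beta-lactamase reporter measured as 460/530 nm FRET emission ratio; on the % scale 0 is the no-effect control and ±100 the full control effect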); conditions: ME-180 SIE beta-lactamase reporter, IL-6 stimulated, 5 h; at 7.69 µM (top of the series) unless noted
Outline: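 ME-180 cells carrying a SIE-driven beta-lactamase reporter are stimulated with 40 pM IL-6 for 5 h at 37C in the presence of compound. The 460/530 nm FRET substrate ratio is read after 2.5 h at RT. Data are normalised to 300 pM IL-6 and to 125 nM JAK inhibitor controls.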

[6] = target: Glucocorticoid receptor (Homo sapiens) (UniProt P04150); test: GR-EFC Redistribution (AID 451; calls by dose curve; further: potency means the concentration at half of the fitted maximal effect); conditions: CHO-K1 GR-EFC translocation, beta-gal luminescence, 2 h
Glucocorticoid receptor (Homo sapiens), sequence (P04150 whole entry, looked up, the tested form may be a part): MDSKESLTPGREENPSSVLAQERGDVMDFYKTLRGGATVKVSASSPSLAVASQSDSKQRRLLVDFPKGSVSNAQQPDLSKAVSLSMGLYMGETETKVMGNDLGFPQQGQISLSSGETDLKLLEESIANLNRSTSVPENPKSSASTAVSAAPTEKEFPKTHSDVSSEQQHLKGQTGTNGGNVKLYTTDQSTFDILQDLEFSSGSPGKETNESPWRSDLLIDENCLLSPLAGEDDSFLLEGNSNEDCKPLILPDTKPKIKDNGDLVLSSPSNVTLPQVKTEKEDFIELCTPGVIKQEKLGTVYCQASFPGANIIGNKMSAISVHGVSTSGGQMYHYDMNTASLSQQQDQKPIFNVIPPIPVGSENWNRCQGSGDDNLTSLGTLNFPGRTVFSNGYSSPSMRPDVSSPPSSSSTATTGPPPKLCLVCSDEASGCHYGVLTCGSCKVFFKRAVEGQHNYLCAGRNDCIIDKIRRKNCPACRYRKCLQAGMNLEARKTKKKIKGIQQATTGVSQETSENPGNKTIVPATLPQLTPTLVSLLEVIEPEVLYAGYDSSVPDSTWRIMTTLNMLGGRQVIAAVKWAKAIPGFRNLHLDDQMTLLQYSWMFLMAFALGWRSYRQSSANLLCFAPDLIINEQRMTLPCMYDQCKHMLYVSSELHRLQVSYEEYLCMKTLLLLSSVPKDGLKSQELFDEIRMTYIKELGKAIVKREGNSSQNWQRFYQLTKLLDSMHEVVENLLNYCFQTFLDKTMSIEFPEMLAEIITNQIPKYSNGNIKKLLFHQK
Outline: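 Translocation of GR-ED fusion to nuclear EA restores b-gal, read by luminescence after 1 h room-temperature detection. Engineered CHO-K1 biosensor cells, 1,000/well, exposed 2 h at 37 C to titrations up to 46 uM final.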

[7] = target: Mitogen-activated protein kinase 10 (Mus musculus) (UniProt Q61831); test: JNK3 AlphaScreen Assay (AID 530; active means well fitted curve in either direction with a large enough effect, not every such curve was filed as active;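 further: kinase came from lysate of stimulated human HepG2 cells; signal reports phosphorylation of biotinylated GST-cJun 1-79 at Ser73 with 10 µM ATP; on the % scale 0 is the no-effect control and ±100 the full control effect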)
Outline: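 Room-temperature AlphaScreen kinase assay; pre-activated HepG2 lysate as JNK3 source, biotin-GST-cJun(1-79) substrate, 10 uM ATP, compound 15 min preincubation.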

[8] = target: Cytochrome P450 3A4 (Homo sapiens) (UniProt P08684); test: qHTS Assay for Activators of Cytochrome P450 3A4 (AID 885); further: nearly all actives have a fitted effect of over 65% in size
Cytochrome P450 3A4 (Homo sapiens), sequence (P08684 whole entry, looked up): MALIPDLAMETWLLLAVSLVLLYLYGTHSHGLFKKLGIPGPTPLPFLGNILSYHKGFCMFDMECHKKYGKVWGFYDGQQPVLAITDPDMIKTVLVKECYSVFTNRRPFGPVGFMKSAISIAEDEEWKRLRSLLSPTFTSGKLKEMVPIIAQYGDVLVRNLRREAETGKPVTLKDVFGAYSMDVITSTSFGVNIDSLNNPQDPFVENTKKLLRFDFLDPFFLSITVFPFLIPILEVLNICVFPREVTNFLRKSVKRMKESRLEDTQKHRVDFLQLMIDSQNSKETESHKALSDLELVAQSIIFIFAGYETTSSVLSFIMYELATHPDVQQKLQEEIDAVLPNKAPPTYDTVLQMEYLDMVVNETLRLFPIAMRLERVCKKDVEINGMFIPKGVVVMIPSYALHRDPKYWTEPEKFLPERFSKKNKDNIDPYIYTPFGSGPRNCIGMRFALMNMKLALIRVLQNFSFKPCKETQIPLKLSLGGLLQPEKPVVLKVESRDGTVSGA
Outline: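 Human CYP3A4 (20 nM) with Luciferin-PPXE at 25 uM (its KM) in 200 mM KPO4; 10 min compound preincubation, then NADPH regeneration and 60 min reaction at RT. Luciferin read by luminescence; normalized to 57 uM ketoconazole full inhibition.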

[9] = target: Dual specificity protein kinase CLK4 (Homo sapiens) (UniProt Q9HAZ1); test: qHTS Assay for Inhibitors of CDC-like Kinase 4 (Kinase-Glo Assay) (AID 1770); further: nearly all actives have a fitted effect of over 65% in size; further: potency means the concentration at half of the fitted maximal effect
Dual specificity protein kinase CLK4 (Homo sapiens), sequence (Q9HAZ1 whole entry, looked up): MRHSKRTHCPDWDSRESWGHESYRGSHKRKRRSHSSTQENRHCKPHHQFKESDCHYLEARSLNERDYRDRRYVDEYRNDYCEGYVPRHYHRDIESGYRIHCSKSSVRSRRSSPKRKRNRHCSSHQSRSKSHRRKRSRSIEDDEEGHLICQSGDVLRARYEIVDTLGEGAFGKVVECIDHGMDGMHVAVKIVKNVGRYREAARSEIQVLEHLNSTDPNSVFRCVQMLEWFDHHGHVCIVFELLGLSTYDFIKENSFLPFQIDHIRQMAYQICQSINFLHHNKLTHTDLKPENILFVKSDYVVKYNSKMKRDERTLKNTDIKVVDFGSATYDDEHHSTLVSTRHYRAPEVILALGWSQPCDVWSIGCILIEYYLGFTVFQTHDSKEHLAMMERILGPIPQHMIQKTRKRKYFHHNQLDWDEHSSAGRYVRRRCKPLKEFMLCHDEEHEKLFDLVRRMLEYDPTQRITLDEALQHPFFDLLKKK
Outline: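 Recombinant human Clk4 (25 nM) phosphorylated RS repeat peptide (100 uM) with 1 uM ATP in Tris pH 7.5/MgCl2/EGTA/DTT/Triton buffer for 4.5 h at room temperature. Residual ATP was quantified by Kinase-Glo luciferase luminescence.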

[10] = target: Dual specificity protein kinase CLK4 (Homo sapiens) (UniProt Q9HAZ1); test: qHTS Assay for Inhibitors of CDC-like Kinase 4 (ADP-Glo Assay) (AID 1771); further: nearly all actives have a fitted effect of over 70% in size; further: potency means the concentration at half of the fitted maximal effect
Outline: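 Kinase reaction: Clk4 at 25 nM, RS repeat peptide substrate at 100 uM, ATP at 1 uM, 1 hr, room temperature. Product ADP detected as luciferase signal via ADP-Glo.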

[11] = target: Dual specificity protein kinase CLK4 (Homo sapiens) (UniProt Q9HAZ1); test: qHTS Assay for Inhibitors of CDC-like Kinase 4 (ADP-FP Assay) (AID 1795); further: nearly all actives have a fitted effect of over 60% in size; further: potency means the concentration at half of the fitted maximal effect
Outline: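 Recombinant human Clk4 (6.25 nM) phosphorylated RS repeat peptide (100 uM) with 1 uM ATP in Tris pH 7.5/MgCl2/EGTA/DTT/Triton buffer for one hour. ADP was quantified by Transcreener competitive fluorescence polarization against an ADP calibration curve.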

[12] = target: Ubiquitin carboxyl-terminal hydrolase 1 (Homo sapiens) (UniProt O94782); test: Inhibitors of USP1/UAF1: Pilot qHTS (AID 504865);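 further: rhodamine fluorescence freed from ubiquitin-rhodamine substrate followed over time; top concentration of the series differs between compounds; on the % scale 0 is the no-effect control and ±100 the full control effect; nearly all actives have a fitted effect of over 35% in size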
Outline: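 USP1/UAF1 complex (1nM) preincubated with compound 15 min at room temperature, then Ub-Rho substrate (150nM final) added. Fluorescence read kinetically at 480/540 nm, 6 reads every 60 seconds. Buffer: 50mM HEPES pH 7.8, 0.5mM EDTA, 0.1 mg/ml BSA, 1mM TCEP, 0.01% Tween-20.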

[13] = Primary qHTS for small molecule stabilizers of the endoplasmic reticulum resident proteome: Secreted ER Calcium Modulated Protein (SERCaMP) assay (AID 1508630); further: on the % scale 0 is the no-effect control and ±100 the full control effect
Outline: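 GLuc-SERCaMP-expressing SH-SY5Y cells, pretreated 16 h with compound, are challenged with thapsigargin to empty ER calcium stores; after 4 h, coelenterazine is added directly to the medium and luminescence is imaged.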

[14] = target: Rap guanine nucleotide exchange factor 3 (Homo sapiens) (UniProt O95398); test: Confirmatory qHTS for agonist of cAMP-regulated guanine nucleotide exchange factor 3 (EPAC1) (AID 1645881);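 further: EPAC1 catalysed release of BODIPY-GDP from Rap1B seen as fluorescence loss; 100% = effect of cAMP agonist control; nearly all actives have a fitted effect of over 75% in size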
Rap guanine nucleotide exchange factor 3 (Homo sapiens), sequence (O95398 whole entry, looked up): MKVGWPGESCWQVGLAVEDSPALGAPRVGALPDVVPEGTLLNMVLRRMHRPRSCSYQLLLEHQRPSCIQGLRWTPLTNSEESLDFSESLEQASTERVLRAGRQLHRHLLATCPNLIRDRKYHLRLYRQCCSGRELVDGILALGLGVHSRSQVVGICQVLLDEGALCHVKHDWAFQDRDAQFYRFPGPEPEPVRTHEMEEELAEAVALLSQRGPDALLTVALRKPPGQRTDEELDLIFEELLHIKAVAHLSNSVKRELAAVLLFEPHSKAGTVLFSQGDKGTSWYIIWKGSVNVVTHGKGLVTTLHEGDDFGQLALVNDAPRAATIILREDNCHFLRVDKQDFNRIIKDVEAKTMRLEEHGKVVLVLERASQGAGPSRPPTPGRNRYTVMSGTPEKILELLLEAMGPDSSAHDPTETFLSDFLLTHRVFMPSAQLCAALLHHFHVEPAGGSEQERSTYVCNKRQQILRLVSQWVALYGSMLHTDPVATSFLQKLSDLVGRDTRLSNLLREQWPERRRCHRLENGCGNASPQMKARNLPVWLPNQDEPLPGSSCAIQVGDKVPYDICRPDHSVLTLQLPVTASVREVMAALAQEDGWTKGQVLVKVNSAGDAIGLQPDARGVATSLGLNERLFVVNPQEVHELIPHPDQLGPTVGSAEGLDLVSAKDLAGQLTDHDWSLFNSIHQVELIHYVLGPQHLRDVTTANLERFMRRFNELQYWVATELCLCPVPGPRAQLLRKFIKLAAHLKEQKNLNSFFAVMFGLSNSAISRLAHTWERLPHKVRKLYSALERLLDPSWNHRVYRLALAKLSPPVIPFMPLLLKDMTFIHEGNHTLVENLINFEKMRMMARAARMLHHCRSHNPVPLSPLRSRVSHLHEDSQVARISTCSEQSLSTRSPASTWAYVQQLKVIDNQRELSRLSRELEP

[15] = target: Rap guanine nucleotide exchange factor 4 (Homo sapiens) (UniProt Q8WZA2); test: Confirmatory qHTS for agonist of cAMP-regulated guanine nucleotide exchange factor 4 (EPAC2) (AID 1645884);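 further: nucleotide exchange releases bodipy-GDP from Rap1 and this lowers its fluorescence; on the % scale 0 is the no-effect control and ±100 the full control effect; nearly all actives have a fitted effect of over 65% in size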
Rap guanine nucleotide exchange factor 4 (Homo sapiens), sequence (Q8WZA2 whole entry, looked up): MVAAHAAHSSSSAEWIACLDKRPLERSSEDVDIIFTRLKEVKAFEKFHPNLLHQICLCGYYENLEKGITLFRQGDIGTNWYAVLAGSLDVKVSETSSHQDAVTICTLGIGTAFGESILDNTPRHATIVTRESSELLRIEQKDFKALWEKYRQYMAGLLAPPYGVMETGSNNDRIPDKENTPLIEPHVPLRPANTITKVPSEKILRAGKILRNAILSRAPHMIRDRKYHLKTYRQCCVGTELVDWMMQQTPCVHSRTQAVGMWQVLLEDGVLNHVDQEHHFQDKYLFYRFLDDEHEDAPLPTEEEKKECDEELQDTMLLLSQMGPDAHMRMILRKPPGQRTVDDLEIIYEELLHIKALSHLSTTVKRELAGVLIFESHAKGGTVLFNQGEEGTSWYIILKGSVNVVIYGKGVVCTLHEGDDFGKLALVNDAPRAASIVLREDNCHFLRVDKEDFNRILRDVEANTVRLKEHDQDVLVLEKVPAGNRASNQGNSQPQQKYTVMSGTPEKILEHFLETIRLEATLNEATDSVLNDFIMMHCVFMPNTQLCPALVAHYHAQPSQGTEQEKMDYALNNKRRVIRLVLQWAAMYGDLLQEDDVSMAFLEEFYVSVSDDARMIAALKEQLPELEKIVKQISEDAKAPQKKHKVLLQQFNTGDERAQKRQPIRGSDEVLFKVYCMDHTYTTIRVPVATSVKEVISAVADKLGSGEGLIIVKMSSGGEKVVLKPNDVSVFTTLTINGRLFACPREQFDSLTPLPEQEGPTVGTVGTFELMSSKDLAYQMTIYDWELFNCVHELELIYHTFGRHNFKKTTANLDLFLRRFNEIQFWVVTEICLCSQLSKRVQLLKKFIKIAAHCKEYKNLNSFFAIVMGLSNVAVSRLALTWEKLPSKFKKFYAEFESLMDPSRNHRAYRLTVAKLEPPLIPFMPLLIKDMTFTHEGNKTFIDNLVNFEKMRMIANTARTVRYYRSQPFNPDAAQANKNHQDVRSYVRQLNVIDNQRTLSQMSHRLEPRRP

[16] = target: 3',5'-cyclic-AMP phosphodiesterase 4B (Homo sapiens) (UniProt Q07343); test: qHTS Assay for Inhibitors of PDE-IV (AID 607; active means well fitted activation curve with a large enough effect in the main read-out, with a control signal flat, not every such curve was filed as active; further: % of control where 0% means no effect)
3',5'-cyclic-AMP phosphodiesterase 4B (Homo sapiens), sequence (Q07343 whole entry, looked up): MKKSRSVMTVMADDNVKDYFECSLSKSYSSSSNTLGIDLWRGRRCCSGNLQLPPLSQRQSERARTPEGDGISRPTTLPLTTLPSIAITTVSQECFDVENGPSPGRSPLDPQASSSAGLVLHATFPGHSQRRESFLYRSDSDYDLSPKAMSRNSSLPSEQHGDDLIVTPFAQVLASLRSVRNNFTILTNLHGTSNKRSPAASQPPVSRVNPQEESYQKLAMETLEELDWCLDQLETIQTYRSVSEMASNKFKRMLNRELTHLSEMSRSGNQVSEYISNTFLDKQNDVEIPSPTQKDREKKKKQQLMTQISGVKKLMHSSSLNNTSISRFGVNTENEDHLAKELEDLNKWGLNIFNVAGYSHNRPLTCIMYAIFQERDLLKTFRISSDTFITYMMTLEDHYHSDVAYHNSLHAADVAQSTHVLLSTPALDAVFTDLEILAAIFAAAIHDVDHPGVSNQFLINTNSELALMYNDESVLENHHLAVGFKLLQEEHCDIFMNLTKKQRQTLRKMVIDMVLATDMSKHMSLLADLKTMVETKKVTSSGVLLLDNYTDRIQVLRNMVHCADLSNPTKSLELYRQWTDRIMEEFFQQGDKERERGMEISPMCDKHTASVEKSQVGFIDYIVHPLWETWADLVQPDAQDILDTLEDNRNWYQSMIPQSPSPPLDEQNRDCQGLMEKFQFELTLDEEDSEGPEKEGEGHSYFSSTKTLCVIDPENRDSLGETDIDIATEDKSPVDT
Outline: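 HEK293 ACTOne cells with CNG channel (1000/well), endogenous PDE4; membrane potential dye, compounds up to 22.9 uM final. Fluorescence Ex 535/Em 590; RO 20-1724 (100 uM final) as reference.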

[17] = target: Glucocorticoid receptor (Homo sapiens) (UniProt P04150); test: GR-GFP Redistribution (AID 450;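 active means compounds whose dose series gives a full or clear partial fitted curve of increased nuclear translocation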; further: potency means the concentration at half of the fitted maximal effect); conditions: U2OS GR-GFP nuclear translocation, laser cytometry, 2 h
[18] = target: Cytochrome P450 2C9 (Homo sapiens) (UniProt P11712); test: qHTS Assay for Inhibitors and Substrates of Cytochrome P450 2C9 (AID 883); further: potency means the concentration at half of the fitted maximal effect; nearly all actives have a fitted effect of over 60% in size
Outline: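 Inhibition of CYP2C9 is scored as loss of luminescence, with 57uM sulphaphenazole defining 100% inhibition. Substrate Luciferin-H is used at 100uM, equal to its KM; enzyme at 10nM in 25mM KPO4, 60 min at 37C with NADPH regeneration.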

[19] = target: Cytochrome P450 2C19 (Homo sapiens) (UniProt P33261); test: qHTS Assay for Inhibitors and Substrates of Cytochrome P450 2C19 (AID 899); further: nearly all actives have a fitted effect of over 60% in size; further: potency means the concentration at half of the fitted maximal effect
Outline: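 5nM enzyme + 10uM Luciferin-H EGE (=KM), 50mM KPO4; cpd pin-transferred, 10 min 37C; NADPH regen, 60 min 37C; stopped w/ luciferin detection reagent, 20 min; luminescence. Normalized to 57uM ketoconazole (AC100).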

COc1ccccc1CNc1nc(-c2cccnc2)nc2ccccc12
active: Potency [3] 1 µM | Potency [9] 12.6 µM | Potency [10] 10 µM | Potency [11] 4.47 µM
inactive: Potency [1] > 11.4 µM | activity change, negative = inhibition [2] -17.9% | activity change, negative = inhibition [4] -5.69% | activity, negative = inhibition [5] -25.3% | Potency [6] > 46 µM | Potency [7] | Potency [8] | Potency [12] | outcome [13] | Potency [14] | Potency [15]

COc1ccc(C(=O)N2CCC3(CCCN(Cc4cc(C(F)(F)F)cc(C(F)(F)F)c4)C3)CC2)cc1
inactive: Potency [1] > 11.4 µM | Potency [3] | activity change, negative = inhibition [4] -13.8% | activity, negative = inhibition [5] -8.85% | Potency [6] > 46 µM | Potency [7] | Potency [16] | Potency [8] | outcome [13] | Potency [14] | Potency [15]

COc1ccccc1-c1ccc2ncnc(N(C)Cc3ccco3)c2c1
inactive: Potency [1] > 11.4 µM | activity change, negative = inhibition [2] 10.4% | activity change, negative = inhibition [4] -26.4% | activity, negative = inhibition [5] -6.49% | Potency [17] > 46 µM | Potency [6] > 46 µM | Potency [7] | Potency [12] | outcome [13] | Potency [14] | Potency [15]
active: Potency [9] 8.91 µM | Potency [10] 14.1 µM | Potency [11] 2.82 µM

COc1ccc(Nc2ncc3nc(-c4cccs4)c(=O)n(Cc4cccc(OC)c4)c3n2)cc1
inactive: Potency [1] > 11.4 µM | activity change, negative = inhibition [2] -12.3% | Potency [3] | activity change, negative = inhibition [4] -11.6% | activity, negative = inhibition [5] -8.74% | Potency [17] > 9.22 µM | Potency [6] > 46 µM | Potency [7] | Potency [16] | Potency [9] | Potency [10] | Potency [11] | Potency [12] | outcome [13]

COc1ccc(-c2nc3cnc(Nc4cccc(OC)c4)nc3n(Cc3cccs3)c2=O)cc1
inactive: Potency [1] > 11.4 µM | Potency [3] | Potency [17] > 9.22 µM | Potency [6] > 46 µM | Potency [7] | Potency [16] | Potency [8] | Potency [9] | Potency [10] | Potency [11] | Potency [12] | outcome [13] | Potency [14] | Potency [15]

Cc1c(CC(C)(C)C(=O)O)n(Cc2ccc(Cl)cc2)c2ccc(F)cc12
inactive: activity change, negative = inhibition [2] -22.4% [at 38 µM] | Potency [17] > 46 µM | Potency [6] > 46 µM | Potency [7] | Potency [16] | Potency [8] | outcome [13] | Potency [14] | Potency [15]
316 nM (active) and inactive: Potency [19]
active: Potency [3] 12.6 µM and 15.8 µM | Potency [18] 0.501 µM
